The sample as a whole holds a higher share of hits than the screen did.
IDE exosite FP – exo-site inhibitors of human IDE, primary screen, biochemical, fluorescence anisotropy, probe displacement; Insulin-degrading enzyme (Homo sapiens), P14735; purified IDE, FL-6b probe fluorescence polarization; active compounds read low; z-score at 20 µM; 17,000 tested, 6.3% active;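 active = z-score of -3 or lower, meaning strong loss of probe binding signal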;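 also: His-tagged human IDE residues 42-1019 made in E. coli with 30 nM FL-6b probe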
Numbers without * were called inactive; ! = not active in a repeat.

SMILES	IDE exosite FP
C[C@H]1CN([C@@H](C)CO)C(=O)c2c(c3ccccc3n2C)-c2ccccc2CO[C@H]1CN(C)S(=O)(=O)c1ccccc1C#N	-0.184
O=C(C[C@@H]1CC[C@@H]2[C@H](COC[C@H](O)CN2CCc2ccccc2)O1)NCCCN1CCOCC1	0.543
CN(C)CC(=O)N[C@@H]1C=C[C@@H](CC(=O)NCc2ccc(Cl)cc2)O[C@@H]1CO	0.717
O=C(c1ccccn1)N1CC(=O)N2[C@H](CO)[C@@H](c3ccc(C#CCc4ccccc4)cc3)[C@@H]2C1	-0.00488
CC(C)C#Cc1ccc([C@H]2[C@@H](CO)N3CCCCN(C(=O)NC(C)C)C[C@@H]23)cc1	1.78
N#C[C@@H]1[C@H](c2ccccc2C2=CCCCC2)[C@H](CO)N1C(=O)Nc1ccccc1F	-0.193
Cc1ccccc1-c1ccc([C@@H]2[C@@H](CO)N3CCCCN(S(=O)(=O)c4cn(C)cn4)C[C@H]23)cc1	-2.25
Cc1ccccc1-c1ccc([C@@H]2[C@@H](CO)N3C(=O)CN(C(=O)c4ccncc4)C[C@H]23)cc1	-2.31
COc1ccccc1CN1C[C@@H]2N[C@H](C1)C2c1ccc(-c2ccc(C(=O)N(C)C)cc2)cc1 (stereo partly specified)	-0.0925
Cc1ccccc1-c1ccc(C2[C@H]3CNC[C@@H]2N3C(=O)Nc2ccc(Cl)cc2)cc1 (stereo partly specified)	-3.57*!
Cc1cccc(-c2ccc([C@@H]3[C@@H](CO)N4CCCCN(S(=O)(=O)c5cccc(C)c5)C[C@H]34)cc2)c1	3.58
COc1cccc(-c2ccc([C@@H]3[C@@H](CO)N4CCCCN(S(=O)(=O)c5cccs5)C[C@@H]34)cc2)c1	-3.16*
COc1ccc(-c2ccc([C@@H]3[C@H](C#N)N(C(=O)NC4CCCCC4)[C@H]3CO)cc2)cc1	2
CC(C)[C@@H]1COCn2nncc2CC[C@H](C)C(=O)N1	-0.748
COc1ccccc1-c1ccc([C@@H]2[C@H](CO)N3CCCCN(C(=O)CN4CCOCC4)C[C@@H]23)cc1	-15.4*
COc1ccccc1-c1ccc([C@@H]2[C@H]3CN(C(=O)CN4CCOCC4)CCCCN3[C@H]2CO)cc1	0.613
CN(C)CC#Cc1ccc([C@@H]2[C@H](CO)N3CCCCN(C(=O)Nc4ccccc4F)C[C@@H]23)cc1	0.631
CCC(=O)N1CC(=O)N2[C@H](CO)[C@@H](c3ccc(C#CC4CCCCC4)cc3)[C@H]2C1	3.89
O=C(c1ccccc1F)N1CC(=O)N2[C@@H](CO)[C@H](c3ccc(C#Cc4ccccc4)cc3)[C@@H]2C1	-3.51*
COCC(=O)Nc1ccc2c(c1)C(=O)N(C)[C@@H]1CC[C@H](CC(=O)NCCCN(C)C)O[C@H]1CO2	-3.32*
C[C@H]1CN([C@@H](C)CO)C(=O)CCCn2nncc2CO[C@@H]1CN(C)C(=O)Nc1cccc(Oc2ccccn2)c1	-0.822
CS(=O)(=O)N1CCCCN2[C@@H](CO)[C@H](c3ccc(C4=CCCC4)cc3)[C@@H]2C1	-0.463
O=C(c1ccccn1)N1CC(=O)N2[C@H](CO)[C@@H](c3ccc(C#Cc4ccccc4)cc3)[C@@H]2C1	-7.27*
COCC(=O)N1[C@H](C#N)[C@H](c2ccccc2-c2cccc(OC)c2)[C@H]1CO	0.635
COc1ccccc1CN1C[C@@H]2N[C@H](C1)C2c1ccc(-c2ccncc2)cc1 (stereo partly specified)	0.345
SMILES	IDE exosite FP
Cc1ccc(OC(=O)N(C)C[C@@H]2OCc3ccccc3-c3ccccc3C(=O)N([C@@H](C)CO)C[C@@H]2C)cc1	0.0215
C[C@H]1CN([C@@H](C)CO)C(=O)c2ccccc2-c2ccccc2CO[C@H]1CN(C)S(=O)(=O)c1ccc([N+](=O)[O-])cc1	1.32
COc1ccc(C#Cc2ccc([C@@H]3[C@H]4CN(C(=O)c5ccccc5)CC(=O)N4[C@H]3CO)cc2)cc1	2.08
O=C(CC1CC1)N1CC(=O)N2[C@@H](CO)[C@H](c3ccc(-c4ccccc4)cc3)[C@@H]2C1	-0.595
O=C(c1ccccc1)N1CC(=O)N2[C@@H](CO)[C@H](c3ccc(C#Cc4ccccc4)cc3)[C@@H]2C1	-3.81*
CO[C@H]1CN(C)C(=O)c2cc(NC(=O)c3ccc(Oc4ccccc4)cc3)ccc2OC[C@@H](C)NC[C@@H]1C	-13.2*
CC(=O)NC[C@@H]1[C@@H](c2ccc(-c3ccccc3F)cc2)[C@@H](CO)N1C(C)=O	3.56
Cc1cccc(-c2ccc([C@H]3[C@H]4CN(S(=O)(=O)c5ccccc5F)CCCCN4[C@H]3CO)cc2)c1	-1.65
O=S(=O)(c1ccccc1F)N1CCCCN2[C@H](CO)[C@H](c3ccc(-c4cccnc4)cc3)[C@@H]2C1	0.542
CCC(=O)N1[C@@H](CO)[C@@H](c2ccccc2)C12CN(C(=O)c1ccncc1)C2	1.08
CCCC#Cc1ccc([C@@H]2[C@@H](CO)N3C(=O)CN(C(=O)c4ccccn4)C[C@H]23)cc1	0.411
O=C(CN1CCOCC1)N1C[C@@H]2N[C@H](C1)C2c1ccc(/C=C/c2ccccc2)cc1 (stereo partly specified)	-0.792
